For 19 compounds, composite z-score and z-score results are on record in PubChem BioAssay.

Test [1] has as its system XIP peptide (Xip251-270) binding. Briefly: small-molecule binders of XIP peptide, primary screen, biochemical, small-molecule microarray, fluorescence 635/667 nm, 0.1 µg/mL protein (AID 1182). The note with it: fluorescent protein binding, 635 nm, higher = more signal, called active from +8 up or from −8 down.
A further test deals with XIP peptide (Xip251-270). Put plainly: small-molecule binders of XIP peptide, primary screen, biochemical, small-molecule microarray, fluorescence 635/667 nm, 0.5 µg/mL protein (AID 1183). The note with it: small-molecule microarray binding, fluorescence 635 nm; higher = more signal.
Test [2] in a line: Plasmodium falciparum growth inhibition, primary screen, strain 3D7, DAPI fluorescence, 100 nL (AID 1184).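 Further: parasites grown inside human red blood cells in medium with human serum.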 As to conditions: P. falciparum 3D7 growth, 3 d, higher = more signal.
Test [3] has as its target Homeobox protein Hox-A13 (Mus musculus) (UniProt Q62424). Briefly: inhibitors of HoxA13-DNA binding, primary screen, biochemical, fluorescence polarization, labeled oligonucleotide (AID 1185). As to conditions: 15 min, higher = more signal, called active from +8 up or from −8 down.

Where “and” joins values, the source holds several entries; their conditions need not be identical. Equal values may be shown once. Calls of active or inactive are those of the source.

Sequence of Homeobox protein Hox-A13 (Mus musculus) (Q62424 whole entry, looked up): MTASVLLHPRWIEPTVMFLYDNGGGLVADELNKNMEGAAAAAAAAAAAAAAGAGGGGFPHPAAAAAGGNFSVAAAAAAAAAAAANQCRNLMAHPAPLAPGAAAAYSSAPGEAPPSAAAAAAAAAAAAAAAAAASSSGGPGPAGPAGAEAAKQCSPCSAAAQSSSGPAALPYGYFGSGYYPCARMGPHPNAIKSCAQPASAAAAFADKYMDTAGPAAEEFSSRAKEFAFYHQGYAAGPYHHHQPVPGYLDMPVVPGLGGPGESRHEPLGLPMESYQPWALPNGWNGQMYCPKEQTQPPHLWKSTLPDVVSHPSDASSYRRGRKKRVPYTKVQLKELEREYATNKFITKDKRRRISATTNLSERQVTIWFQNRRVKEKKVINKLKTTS

On to `CCN1C(=O)[C@H]2[C@H]3[C@H](O)[C@H](O)CC(=NOC[C@@H](O)COCc4ccco4)[C@@H]3CC[C@H]2C1=O`, for which the composite z-score in test [1] is -0.24 (inactive) and 1.01 (inactive); in the test on XIP peptide (Xip251-270), 0.232 and 0.595. Besides, the z-score in test [2] is 0.0479 and -0.919; in test [3], -0.849 (inactive) and -2.85 (inactive).
As for `O=c1n(-c2ccccc2)c(=O)n2n1CC[C@@H]1C(=NOC[C@@H](O)COCc3ccco3)[C@H]3O[C@H]3[C@@H](O)[C@@H]12`, the composite z-score in test [1] is 0.0643 (inactive) and 0.158 (inactive); with XIP peptide (Xip251-270), 0.0433 and -0.0465. Moreover, the z-score was -1.77 and -0.681 in test [2]; -0.683 (inactive) and -1.44 (inactive) in test [3].
As for `COc1ccc(-c2ccc3c(n2)CCCN3CC(O)CN2CCCc3nc(-c4ccc(Br)cc4)ccc32)cc1` (stereo unspecified), the composite z-score in test [1] was 0.947 (inactive) and 1.14 (inactive); in the test on XIP peptide (Xip251-270), 0.717 and 0.257. Moreover, the z-score in test [2] was -0.309 and 0.613; in test [3], -3.36 (inactive) and -1.95 (inactive).
Turning to `COc1ccc(COC(=O)NN=C2C[C@@H](O)[C@@H](O)[C@@H]3[C@@H]4C(=O)N(C(C)(C)C)C(=O)[C@@H]4CC[C@H]23)cc1`, the composite z-score in test [1] is 2.23 (inactive); with XIP peptide (Xip251-270), 0.801. The values for the z-score in test [2] and in test [3] were 0.189 and 0.471 (inactive), respectively.
In the case of `CC(C)C(=O)N[C@@H]1CCCN1C(=O)C=Cc1ccccc1`, the composite z-score in test [1] is 0.36 (inactive); in the test on XIP peptide (Xip251-270) it was 0.473. The z-score was 1.99 in test [2] and -1.68 (inactive) in test [3].
In the case of `Cc1ccc(S(=O)(=O)N[C@H]2COC(=O)[C@@H](C)COC(=O)[C@H](C)NC(=O)CC=C[C@H]2C)cc1`, the values for the composite z-score (in test [1]; with XIP peptide (Xip251-270)) were 0.0287 (inactive) and -0.188, respectively. For the same compound, the z-score is -0.208 in test [2] and -0.0362 (inactive) in test [3].
Turning to `CO[C@H]1COC(=O)CC=C[C@@H](C)COC(=O)[C@H](CCSC)NC(=O)CC=C[C@@H]1C`, the composite z-score in test [1] is 0.218 (inactive) and 0.322 (inactive); in the test with XIP peptide (Xip251-270), 0.421 and 0.562. The z-score is -1.51 and -0.356 in test [2]; -0.947 (inactive) and -0.902 (inactive) in test [3].
For the compound `CC(C)CCN1CCc2nc(-c3ccccc3)c3c(c2C1)CO[C@@H](C)C3`, the composite z-score is 0.105 (inactive) in test [1] and 0.563 in the test on XIP peptide (Xip251-270). Further, the z-score in test [2] was 1.77; in test [3], -3.47 (inactive).
As for `C[C@@H]1CN2[C@@H](CC[C@@H](C)[C@@H]2c2ccc(Br)cc2)C(=O)O1`, the composite z-score is -0.0537 (inactive) and -1.1 (inactive) in test [1]; -0.252 and 0.581 in the test on XIP peptide (Xip251-270). The z-score in test [2] is -0.218 and 0.559; in test [3], 0.101 (inactive) and -0.0592 (inactive).
`O=C1[C@H]2[C@H]3[C@H](O)[C@H](O)CC(=NOCc4ccccc4)[C@H]3CC[C@H]2C(=O)N1Cc1ccccc1`: the composite z-score in test [1] was -0.0784 (inactive); with XIP peptide (Xip251-270), 0.0748. Further, the z-score was -1.76 in test [2] and -1.09 (inactive) in test [3].
Turning to `Cc1ccc(S(=O)(=O)N[C@@H]2COC(=O)CC=C[C@@H](C)[C@@H]3C=C[C@H](O)[C@@H](COC(=O)CC=C[C@H]2C)O3)cc1`, the composite z-score in test [1] is 0.061 (inactive) and -0.148 (inactive); in the test on XIP peptide (Xip251-270), -0.179 and 0.167. The z-score is 1.03 and -1.19 in test [2]; -1.86 (inactive) and -1.1 (inactive) in test [3].
For `CO[C@@H]1C=CCC(=O)N2CCC[C@H]2C(=O)OC[C@H](C)C(=O)OC[C@H]1C`, the composite z-score was 0.28 (inactive) in test [1] and 0.612 with XIP peptide (Xip251-270). Besides, the figures for the z-score in test [2] and in test [3] were 0.471 and -0.499 (inactive), respectively.
As to `CCOC(=O)[C@H](CC(C)C)NC(=O)CCC1CC(OC(=O)NCc2cccc3ccccc23)CC2(CCCC(COC(=O)NCc3ccccc3)O2)O1` (stereo partly specified), the composite z-score in test [1] was -0.17 (inactive); in the test with XIP peptide (Xip251-270) it was 0.374. For the same compound, the z-score in test [2] is -1.8; in test [3], -2.88 (inactive).
Turning to `C[C@@H]1CC[C@H]2C(=O)NC[C@@H](O)CN2[C@H]1c1ccc(Br)cc1`, the composite z-score in test [1] was 0.21 (inactive) and 0.567 (inactive); in the test with XIP peptide (Xip251-270), 0.22 and 0.889. Also, the z-score was -0.601 and 0.863 in test [2]; -2.22 (inactive) and -1.74 (inactive) in test [3].
Turning to `CC(C)=NOC[C@@H](O)COCc1ccco1`, the values for the composite z-score (in test [1]; in the test on XIP peptide (Xip251-270)) were -0.651 (inactive) and 0.258, respectively. Besides, the z-score in test [2] is 0.814; in test [3] it was -1.15 (inactive).
As for `COC(=O)C1=C(C)N(Cc2ccccc2)C2=C(C(C)=O)[C@H](c3ccccc3)[C@@](O)(C(=O)OC)C(=O)N2[C@@H]1c1ccccc1`, the composite z-score in test [1] was 0.284 (inactive) and -0.864 (inactive); in the test with XIP peptide (Xip251-270), 0.727 and -1.64. Moreover, the z-score in test [2] is 0.512 and -0.515; in test [3], -4.62 (inactive) and 0.136 (inactive).
With `CC(C)CON=C1C[C@@H](O)[C@@H](O)[C@@H]2[C@@H]3C(=O)N(c4cccc(Oc5ccccc5)c4)C(=O)[C@@H]3CC[C@H]12`, the composite z-score in test [1] is 0.0483 (inactive); in the test on XIP peptide (Xip251-270), 0.741. Moreover, the results for the z-score in test [2] and in test [3] were -0.638 and 0.875 (inactive), respectively.
As to `COC(=O)C1=C(C)N(Cc2ccccc2)[C@]23O[C@](C(=O)OC)(C(=O)N2[C@@H]1c1ccccc1)[C@@H](C(=O)OC)[C@H]3C(=O)OC`, the composite z-score was 1.4 (inactive) and -0.409 (inactive) in test [1]; -0.0215 and 0.118 in the test with XIP peptide (Xip251-270). For the same compound, the z-score in test [2] is -0.0831 and 0.255; in test [3], -4.02 (inactive) and -0.38 (inactive).
Regarding `COC(=O)C1=C(C)N(Cc2ccccc2)C2=C(C(=O)c3ccccc3)[C@H](c3ccccc3)[C@@](O)(C(=O)OC)C(=O)N2[C@@H]1c1ccccc1`, the composite z-score is -0.149 (inactive) and -0.059 (inactive) in test [1]; 0.675 and 0.323 in the test with XIP peptide (Xip251-270). For the same compound, the z-score was -0.467 and 0.501 in test [2]; -1.74 (inactive) and -0.745 (inactive) in test [3].
